Pf growth 48h: inhibits P. falciparum growth in the first generation, 48 h; P. falciparum luciferase growth in erythrocytes, 48 h; Potency, µM (series often up to 28.7 µM), inactives show top-dose activity change, negative = inhibition, actives largely listed as inhibitors; actives 5.9% (n = 310,000); AID 504832; also: potency is read from the fitted curve at half-maximal effect; % is scaled to controls: 0 for no effect and ±100 for the full control effect
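In quantitative HTS format, infected erythrocytes bearing luciferase-reporter parasites were treated for a single generation at 37 C. Luminescence after adding detection reagent served as the growth measure.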
HCV inhibitor: HCV inhibition. Huh7.5.1 HCVcc-Cre infection, luciferase reporter, 44 h. Potency, µM (titrated, usually from 41.8 µM), inactives show at the highest dose activity change, negative = inhibition, most hits filed as inhibitors. actives 3.4% (n = 340,000). AID 651820; also: potency is read from the fitted curve at half-maximal effect; % is scaled to controls: 0 for no effect and ±100 for the full control effect
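Infectious HCV cell culture screen: compound-treated cells (1,000/well, pre-plated 4 h) are infected with HCVcc-Cre at roughly 0.5 moi and grown 44 h. Infection is quantified by luciferase signal after 15 min substrate incubation at room temperature.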
Pf growth 96h: P. falciparum growth inhibition at 96 hours | P. falciparum luciferase reporter growth, 96 h | Potency, µM (top dose mostly 28.7 µM), for the others: top-dose activity change, negative = inhibition, usual class: inhibitors | actives 6.9% (n = 320,000) | AID 504834; also: potency is read from the fitted curve at half-maximal effect; % is scaled to controls: 0 for no effect and ±100 for the full control effect
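Infected RBCs, 2% Hct / 0.05% parasitemia final; luciferase-reporter P. falciparum; cpd 96 h, 37 C, 5% CO2; luciferase detection reagent; luminescence.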
AMA1 RON2 block: disrupts binding of P. falciparum AMA1 to RON2; AID 720542; AlphaScreen AMA1-biotinylated RON2 peptide binding; actives 0.2% (n = 360,000); Potency, µM (titrated, usually from 58.2 µM), without a hit: at the top dose activity change, negative = inhibition, actives largely listed as inhibitors;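 also: potency is read from the fitted curve at half-maximal effect; 0% = vehicle wells and -100% = peptide control; nearly all actives have a fitted effect of over 45% in size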
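AMA1 (3D7) with his tag at 25 nM final met compounds first, then biotinylated RON2 peptide at 25 nM; detection used donor plus acceptor beads, 10 µg/mL apiece, read by AlphaScreen after 30 min at room temperature.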
Shiga inhibitor: Shiga toxin inhibition. Vero cells, Shiga toxin protein synthesis inhibition reporter. inhibition, % at 38.7 µM. actives 9.2% (n = 290,000). AID 2315; in the data active = inhibition mostly above about 28%, no sharp cut-off; inactive = mostly below about 43%; also: 0% is about no effect
Cycloheximide cs: counter-screen hit for Shiga toxin inhibitors, cycloheximide; actives 12% (n = 300,000); cell reporter, cycloheximide protein synthesis inhibition counterscreen; max response, %; AID 2314; in the data active = max response mostly above about 13%, no sharp cut-off; inactive = mostly below about 14%; also: read at 38.3 µM for the half of the compounds with a filed dose; 0% is about no effect
The depositor's hits bear a star; ? = inconclusive; nt = not tested or not shown; [ ] = dose if it differs, or a comment. Sampled rows, rich in hits. Any-hit rate of the full collection: about 21%. Unless noted, calls follow the shape of the dose curve; as a rule, active = well fitted curve in the direction sought with a large enough effect; inconclusive = small, poorly fitted or top-dose-only effect, or another doubt; inactive = no such curve, though single readings can be large; an effect the other way counts as inactive or inconclusive.

SMILES	Pf growth 48h	HCV inhibitor	Pf growth 96h	AMA1 RON2 block	Shiga inhibitor	Cycloheximide cs
CC(=O)NC(c1cccs1)c1cc(F)c2cccnc2c1O (stereo not drawn)	2.94µM*	nt	4.65µM*	nt	nt	nt
O=C(Nc1nc2cc3c(cc2s1)OCCO3)c1ccc(N2C(=O)CCC2=O)cc1	32.3%	-21.4%	21.1%	1.6%	50.4*	31.3*
Cc1ccc(/C=N/n2c(-c3ccccc3)n[nH]c2=S)cc1	9.7%	5.0%	8.5%	94.8%	nt	-1.5
CC(OC(=O)Cc1ccsc1)C(=O)Nc1ccc(C(N)=O)cc1 (stereo not drawn)	-24.4%	0.2%	?	-6.5%	nt	nt
CCc1cccc(OCC2Cn3c(nc4c3c(=O)n(C)c(=O)n4C)O2)c1 (stereo not drawn)	15.7%	?	?	-3.9%	19.2	-0.6
COc1ccc(NC(=O)CSc2nnc(Cn3cnc([N+](=O)[O-])n3)n2C)cc1	10.7%	0.7%	15.6%	-0.3%	-8.3	-4.2
Cc1cc(C(=O)NNc2cc(Cl)ccc2Cl)no1	2.7%	?	54.4%	-12.2%	13.2	-1.1
CCOC(=O)C(NC(=O)CC)(Nc1nc2c(s1)CCCC2)C(F)(F)F (stereo not drawn)	?	-4.9%	?	0.0%	10.6	-2.3
O=C(c1ccco1)N1CCN(Cc2ccc(F)cc2)CC1	-0.1%	9.3%	22.2%	?	-6.2	-1.0
COc1cc(/C=N/NC(=O)c2nonc2C)ccc1O	15.0%	-4.0%	-19.9%	4.0%	63.2*	29.3
COc1ccc(CC(=O)Nc2cc(S(=O)(=O)N3CCCCC3)ccc2OC(C)C)cc1OC	nt	nt	nt	-1.9%	nt	nt
Cc1ccc(C)c(Nc2nc(-c3ccncc3)nc3ccccc23)c1	10.4µM*	11.2µM*	-16.1%	3.3%	-2.8	3.6
NC(=O)C1(N2CCCCC2)CCN(C(=O)CSc2nc3ccccc3o2)CC1	nt	11.2%	nt	4.0%	nt	nt
O=C(COC(=O)c1ccccc1SCC(=O)N1CCCC1)NCc1ccc(F)cc1	nt	nt	nt	3.1%	nt	nt
O=[N+]([O-])c1ccccc1S(=O)(=O)Nc1cccc(-c2ccc(N3CCCC3)nn2)c1	12.3%	-15.9%	6.9%	-8.7%	nt	nt
Cc1ccc(S(=O)(=O)N(C)C[C@@H]2OCc3cnnn3CCCC(=O)N([C@H](C)CO)C[C@@H]2C)cc1	nt	nt	nt	-2.3%	nt	nt
COc1ccc(CNc2nc3ccccc3n2C(C)C)c(O)c1	11.7µM*	?	?	-11.5%	nt	1.3
Cc1ccc(CNC(=O)N2CCN(S(=O)(=O)c3ccccc3)CC2)cc1	26.8%	-4.6%	14.0%	0.9%	-7.0	-0.8
C[C@H](NC(=O)[C@@H]1Cc2ccccc2CN1)C(=O)Nc1ccc2c(c1)OCCO2	-8.6%	21.9%	-4.8%	31.3%	51.0*	36.2*
O=C(Nc1cccnc1)c1cc2cc(Br)ccc2o1	36.1%	?	?	3.4%	nt	22.3*
CCc1cccc(CC)c1N(COC)C(=O)Cn1c(C(C)O)nc2ccccc21 (stereo not drawn)	0.0%	2.3%	9.28µM*	-2.0%	30.8	0.7
COc1ccc(C(=O)N(C)[C@H]2C[C@H]3c4[nH]c5ccccc5c4CCN3C(=O)[C@H]2CO)cc1	nt	nt	nt	-14.7%	nt	nt
Clc1ccccc1-c1nc(-c2cccnc2)no1	51.7%	-6.9%	58.6%	25.2%	83.4*	24.6*
O=C(NCc1ccccn1)c1ccc(COc2ccc(Cl)cc2)o1	0.2%	-34.8%	?	14.4%	0.7	-2.4
Cc1ccccc1OCC(=O)N/N=C1\CC(=O)CC(C)(C)C1	-12.5%	-4.9%	-25.7%	99.4%	-19.3	-1.2
SMILES	Pf growth 48h	HCV inhibitor	Pf growth 96h	AMA1 RON2 block	Shiga inhibitor	Cycloheximide cs
CC(C)c1ccccc1NC(=O)Nc1nnc([C@H]2C[C@H](O)[C@@H](CO)O2)s1	nt	nt	nt	13.4%	nt	nt
CCOC(=O)N1CCN(C(=O)CN(Cc2ccc(Cl)cc2)S(C)(=O)=O)CC1	-5.9%	4.6%	0.6%	9.8%	-24.5	-2.8
O=C(O)c1cc(-c2ccc(/C=C3/SC(=S)N(Cc4ccccc4)C3=O)o2)ccc1Cl	35.5%	1.8%	9.6%	-3.2%	62.7*	28.8*
CCN(CC)CCOC(=O)c1ccc(N/C=C(/C#N)c2nc(-c3cc4ccccc4oc3=O)cs2)cc1	0.0828µM*	3.2%	0.147µM*	-10.8%	-3.8	1.0
COc1ccc(Nc2nc(-c3ccncc3)nc3ccccc23)cc1	nt	6.31µM*	0.7%	5.7%	-5.0	-5.1
CCOC(=O)c1nc(NNC(=O)c2ccc([N+](=O)[O-])cc2)sc1C	?	?	3.29µM*	94.4%	8.0	1.8
O=c1[nH]cnc2scc(-c3ccccc3)c12	2.62µM*	8.1%	-20.1%	-3.1%	-5.6	-2.1
CN1C(=O)/C(=C/c2ccc(C(F)(F)F)cc2)Sc2ccc(C(=O)N3CCN(c4ccccn4)CC3)cc21	?	14.1µM*	40.5%	11.6%	-4.7	-2.6
O=C(NC(=S)Nc1ccc(O)cc1)c1ccccc1Cl	99.3%	5.1%	-4.3%	58.6%	48.0	34.4*
N#Cc1ccc(S(=O)(=O)N2CCN(C(=O)[C@@H]3CCCN3C(=O)c3cccs3)CC2)cc1	-10.0%	3.3%	?	20.7%	nt	nt
C=CCc1ccc(OCCOc2ccc(/C=N/n3cnnc3)cc2OCC)c(OC)c1	-1.9%	-2.7%	nt	-11.4%	-13.2	7.0
Cn1c([N+](=O)[O-])cnc1N1CCN(c2nncs2)C1=O	42.6%	-7.8%	18.5%	-5.6%	-6.8	1.2
COc1cc(C2=NOC(C(=O)NCc3cccs3)C2)cc(OC)c1OC (stereo not drawn)	nt	-27.2%	31.0%	-7.6%	37.0	-2.8
CCC(=O)Nc1nnc(Cc2ccccc2)s1	13.1%	9.0%	0.0%	1.9%	15.8	10.3
NC(=O)CSc1nnc(CSc2ncccn2)n1-c1ccccc1	7.8%	15.4%	13.1µM*	-4.8%	16.6	8.3
Cn1c(=O)c2cc(NC(=O)NCc3ccc(Cl)cc3Cl)ccc2n1Cc1ccccc1	nt	nt	nt	0.0%	nt	nt
CCOC(=O)c1ccc(NC(=O)c2ccco2)cc1	28.0%	0.3%	?	-1.4%	107.0*	41.6*
COC(=O)C(C)NC(=O)c1ccc(C(C)(C)C)cc1 (stereo not drawn)	41.0%	18.4%	16.9%	-0.3%	76.9*	31.4*
COc1ccc(S(=O)(=O)NCc2ccco2)cc1-c1nnc2c3ccccc3c(C)nn12	11.7µM*	-1.8%	?	2.1%	43.1	39.7*
